Test results as given in publication PMC5540273 (PLoS ONE, 2017).

Key:
Conditions in all cases: concentration: 1 μM, replicates: in singlicate; n = 1
CLK2 = tested on: CLK2
CLK3 = tested on: CLK3
CLK4 = tested on: CLK4
CSF1R-autoinhibited = tested on: CSF1R-autoinhibited
CSF1R = tested on: CSF1R
CSK = tested on: CSK
CSNK1A1L = tested on: CSNK1A1L
CSNK1A1 = tested on: CSNK1A1
CSNK1D = tested on: CSNK1D
CSNK1E = tested on: CSNK1E
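Note: KINOMEscan kinase panel screen.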

| SMILES | %Inh (CLK2) | %Inh (CLK3) | %Inh (CLK4) | %Inh (CSF1R-autoinhibited) | %Inh (CSF1R) | %Inh (CSK) | %Inh (CSNK1A1L) | %Inh (CSNK1A1) | %Inh (CSNK1D) | %Inh (CSNK1E) |
| --- | --- | --- | --- | --- | --- | --- | --- | --- | --- | --- |
| O=C(Nc1n[nH]c2nc(-c3ccc(O)cc3)ccc12)C1CC1 [SB-710363] | 21% | 10% | 15% | 0% | 0% | 0% | 10% | 0% | 0% | 12% |
| CSc1cccc2c(-c3ccncn3)c(-c3ccc(F)cc3)nn12 [GW514786] | 0% | 11% | 13% | 21% | 0% | 0% | 21% | 61% | 84% | 69% |
| Cc1ccc(C(=O)N2CC[C@@H](O)C2)cc1-n1c(C)cc(OCc2ccc(F)cc2F)c(Br)c1=O | 0% | 0% | 0% | 0% | 75% | 0% | 0% | 0% | 0% | 0% |
| Cc1cccc(Nc2nc(N[C@H]3CCNC3)ncc2C(N)=O)c1.Cl [GSK2197149] | 71% | 37% | 33% | 0% | 87% | 0% | 78% | 75% | 67% | 86% |
| COc1cc2c(cc1OCCN1CCNCC1)ncc1c3ccc(C#N)cc3[nH]c21 | 86% | 27% | 91.7% | 98.4% | 51% | 12% | 0% | 40% | 8% | 0% |
| Fc1ccc(-c2ncn(C3CCNCC3)c2-c2ccnc(Oc3ccc(-c4ccccc4)cc3)n2)cc1 [SB-245391] | 11% | 32% | 0% | 8% | 12% | 14% | 71% | 93.9% | 96.2% | 99.5% |
| Nc1ncnc2c1nc(-c1ccccc1)n2-c1ccccc1 [SKF-97293] | 28% | 25% | 20% | 22% | 7% | 22% | 0% | 0% | 10% | 23% |
| COCCOCCOc1cc2ncc3c4ccc(C#N)cc4[nH]c3c2cc1OC | 67% | 14% | 76% | 97.4% | 50% | 10% | 8% | 5% | 0% | 2% |
| CC(C)c1nc(-c2cccc(NS(=O)(=O)c3c(F)cccc3F)c2F)c(-c2ccnc(Nc3ccc(N4CCOCC4)nc3)n2)s1 [GSK2008607] | 0% | 0% | 0% | 0% | 86% | 98% | 0% | 0% | 0% | 4% |
| CCn1c(-c2nonc2N)nc2c(C#CC(C)(C)O)nc(OC[C@H](N)c3ccccc3)cc21 [GSK943949] | 0% | 15% | 8% | 0% | 35% | 0% | 0% | 7% | 0% | 15% |
| CCc1ccc(-c2ccc3c(c2)-c2c(cnn2C)S(=O)(=O)N3C)cc1 | 13% | 0% | 10% | 9% | 3% | 0% | 0% | 0% | 0% | 1% |
